Bioassay records as filed in PubChem.
PKA-R1A activ – PKA-R1A complex activation | P00514+P68181 | 340,000 tested, 0.083% active | PKA-R1A dissociation, Cy5-IP20 fluorescence polarization; scaled: DMSO 0%, 113 µM cGMP 100% | AID 504707 | activation, % at 11.4 µM;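 active = percent activation above the mean of all tested compounds plus 3 SD, cut at about 19% in these data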;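 also: higher means more PKAc released from R1A so a rise in polarization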
Neddylation inh – blocks human cullin neddylation | TR-FRET cullin neddylation, biochemical | calls only at 25 µM | 360,000 tested, 0.58% active | AID 651699; in the data active = inhibition above about 36%
Target sequence (P61081 whole entry, looked up): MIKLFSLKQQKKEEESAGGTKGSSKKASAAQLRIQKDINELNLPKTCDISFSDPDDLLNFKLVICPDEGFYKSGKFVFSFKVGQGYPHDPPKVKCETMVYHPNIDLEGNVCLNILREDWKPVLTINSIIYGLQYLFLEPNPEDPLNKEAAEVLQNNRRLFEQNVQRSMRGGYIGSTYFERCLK
Target sequence (Q13564 whole entry, looked up): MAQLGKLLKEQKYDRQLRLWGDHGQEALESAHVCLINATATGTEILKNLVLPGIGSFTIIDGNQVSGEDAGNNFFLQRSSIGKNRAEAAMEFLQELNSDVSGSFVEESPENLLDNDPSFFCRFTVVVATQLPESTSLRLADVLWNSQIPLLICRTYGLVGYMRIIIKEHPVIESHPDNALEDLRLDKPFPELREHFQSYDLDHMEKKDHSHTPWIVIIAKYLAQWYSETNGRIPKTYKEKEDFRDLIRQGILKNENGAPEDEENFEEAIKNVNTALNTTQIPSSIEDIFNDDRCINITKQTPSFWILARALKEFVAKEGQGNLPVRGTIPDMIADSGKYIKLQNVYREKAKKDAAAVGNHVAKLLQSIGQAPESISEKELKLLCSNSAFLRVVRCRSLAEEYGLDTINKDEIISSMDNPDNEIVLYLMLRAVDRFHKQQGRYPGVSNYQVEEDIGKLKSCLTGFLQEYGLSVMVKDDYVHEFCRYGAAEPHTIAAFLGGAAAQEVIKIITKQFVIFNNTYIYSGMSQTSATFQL
PolyA inh – yeast polyadenylation inhibition; S. cerevisiae SKY197-pL101 polyadenylation reporter, beta-gal luminescence; efflux-impaired pdr1/pdr3 knockout yeast; score 100 = 6 SD above DMSO; activity score, % at 12 µM; AID 1875; 300,000 tested, 0.02% active;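 active = lowest replicate activity score at least 50, where 100 means six control SD above control mean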;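 also: yeast exposed to compound for 9 h at 30 °C; higher score means more reporter readthrough which indicates perturbed polyadenylation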
PKA-R2B act – PKA-R2B complex activation. P22694+P31323. PKA-R2B holoenzyme dissociation, Cy5-IP20 fluorescence polarization; R2B truncated from residue 108, S112A mutant; 0% DMSO only, 100% 113 µM cGMP. activation, % at 11.4 µM. 340,000 tested, 0.079% active. AID 504700;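 active = activation above a cutoff set at the mean over all compounds plus 3 SD, cut at about 18% in these data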;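 also: higher means more holoenzyme dissociation and a rise in polarization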
* marks the source's active call; other numbers are inactive results; i = inactive; u = inconclusive; x = not tested or not shown; + = active, no number. Hits are enriched below; roughly 0.72% of the tested compounds scored in any of these assays.

SMILES	PKA-R1A activ	Neddylation inh	PolyA inh	PKA-R2B act
CC(C)C[C@@H](CN)NC(=O)c1nc[nH]c1C(=O)N[C@@H](CC(C)C)C(=O)CNC[C@H](C)NC(=O)c1nc[nH]c1C(=O)N[C@@H](CC(C)C)C(=O)O	-4	i	x	4
C/C(=C\C=C(C#N)C#N)c1cc(C#N)c(N)o1	4	i	59*	-7
Cc1cc(Br)c(OCc2ccc(C(=O)N/N=C/c3ccc[nH]3)cc2)c(Br)c1	-6	+	x	9
O=C(O)c1ccccc1NS(=O)(=O)c1ccc(NN=Cc2ccccc2F)c([N+](=O)[O-])c1	4	i	x	23*
NC(=S)Nc1cc2ccccc2c2ccccc12	6	i	-26	7
O=S(=O)(O)c1cc(O)c2cc(Nc3ccccc3)ccc2c1	-5	+	x	-5
Nc1cccc2c(O)cccc12	-7	+	-10	4
C[C@@]12CCC3[C@@](CCC4[C@@]3(C)CCC[C@@]4(C)C(=O)Nc3ccc(Cl)cc3)(CC1=O)C2 (stereo not given in full)	-14	i	x	-8
O=C(NNC(=S)NC1CC2C=CC1C2)c1cccnc1 (stereo not given)	x	i	66*	x
CCOc1ccnc2c1c(=O)n(Cc1cc(OC)cc(OC)c1)c(=O)n2C	3	i	7	2
CCOc1ccc(-c2c(C(=O)N/N=C/c3ccc(OC(C)C)cc3)nnn2-c2nonc2N)cc1	-3	i	4	-2
NC(=O)c1ccccc1NS(=O)(=O)c1ccc2c(c1)OCCO2	3	x	7	-1
CN(CC(=O)Nc1c(Cl)cccc1Cl)C(=O)c1ccccc1SCC(=O)N1CCCC1	0	i	-10	-2
Cc1nnc(NS(=O)(=O)c2ccc(F)cc2)s1	2	i	x	-1
COc1cc(-c2nc(C(=O)NCC3CCCO3)cc3c2[nH]c2ccccc23)cc(OC)c1OC (stereo not given)	-9	+	1	1
O=S(=O)(Nc1nc2ccccc2nc1N1CCc2ccccc2C1)c1ccc(Br)cc1	6	+	x	-2
Cc1occc1C(=O)N/N=C/c1ccc(N(C)C)cc1	-15	+	11	-5
COc1ccc(CCNC(=O)CNC(=O)c2ccc(Br)o2)cc1OC	6	i	2	-1
COc1cc2c(cc1OC)C(CSc1ccccc1C(=O)O)=NC(C)(C)C2	5	+	-1	0
O=C(O)CN1C(=O)/C(=C/c2ccc(N3CCCCC3)o2)SC1=S	1	i	106*	-11
Cc1cccc(C)c1Nc1c(-c2ccccn2)nc2ccccn12	-19	+	9	-12
Cc1c(Cl)cccc1NC(=S)NCCc1ccc(C(F)(F)F)cc1	-5	i	-2	-7
COC(=O)C(C#N)c1nc2ccccc2nc1N1CCCC1 (stereo not given)	4	i	-45	5
COc1ccc2nc(-c3ccccn3)[nH]c2c1	6	+	8	12
O=C(CSC1=NCCS1)NC(c1ccccc1)c1ccccc1	19*	i	-5	3
SMILES	PKA-R1A activ	Neddylation inh	PolyA inh	PKA-R2B act
CCCCNC(=O)C1(C)CCCCN1C(=O)c1cc(C#N)cs1 (stereo not given)	x	i	x	x
COc1ccc(NC(=O)CN2c3cccc4cccc(c34)S2(=O)=O)cc1	1	i	0	8
CCCCCCc1c(C)c2ccc(OCC(=O)N3CCC[C@H]3C(=O)O)c(C)c2oc1=O	-8	+	3	-1
Nc1cc(=O)[nH]c(SCC(=O)Nc2ccc3c(c2)CCC3)n1	-8	i	11	5
CCc1ccc(N2C(=O)CC(N3CCN(Cc4ccc5c(c4)OCO5)CC3)C2=O)cc1 (stereo not given)	4	i	-19	-5
CCCCN(C)C(=O)c1cc2cc3ccc(OC)cc3nc2s1	-10	+	-16	-8
CC(C)(C)OC(=O)N(CCc1ccccc1)Cc1cccc(OCc2cccc(NC(=O)C3CCCC3)c2)c1	-7	i	x	-3
CC(NC(=O)c1ccc(Br)cc1Br)c1ccccc1 (stereo not given)	x	i	62*	x
O=C(O)c1ccc(N/N=C/c2cn(Cc3ccccc3F)c3ccccc23)cc1	1	+	-7	-8
O=C(COC(=O)CCNS(=O)(=O)c1ccccc1)NC(=O)Cc1ccccc1	-7	i	x	2
COCCCNC(=S)N/N=C/c1cccc(OC)c1O	x	+	10	x
CSc1nc(-c2ccccc2)cc(C)c1C#N	5	i	-10	-9
Cc1ccc(CNC(=O)CC(C)S(=O)(=O)c2ccc3c(c2)NC(=O)CS3)o1 (stereo not given)	1	i	-2	-4
C[C@@H]1CN(c2c(F)c(F)c3c(=O)c(C(=O)O)cn(C4CC4)c3c2F)C[C@H](C)N1	-5	+	0	3
Cn1c(=O)c2nc3ccccc3nc2n(C)c1=O	1	i	23	-8
Cc1ccc(S(=O)(=O)c2ncccc2[N+](=O)[O-])cc1	-2	i	-9	-12
O=C(COC(=O)Cc1ccc(S(=O)(=O)N2CCOCC2)s1)Nc1ccc2c(c1)OCO2	3	i	106*	-1
CCCCCCn1cc(C(=O)O)c(=O)c2cc(F)c(N3CCN(C)CC3)cc21	3	+	1	-9
COc1ccc(-c2cc(C(=O)N3CCCCCC3)c3ccccc3n2)c(OC)c1	-7	+	-11	3
O=C1CCCC2=C1C(c1ccco1)Nc1ccc3ccccc3c12 (stereo not given)	1	+	-1	-7
CCOC(=O)c1c(NC(=O)c2cccc([N+](=O)[O-])c2C(=O)O)sc2c1CCCC2	-4	i	-8	3
N#CC1(C#N)C2=C(CCCC2)NC(c2ccccc2)C1(C#N)C#N (stereo not given)	x	x	159*	x
CCN1C/C(=N\S(=O)(=O)/N=C2\CN(CC)C(=O)N2CC)N(CC)C1=O	-1	i	u	-5
CC(C)C[C@@H](CN=[N+]=[N-])N1CCN(C)CCC1=O	1	i	-2	-7
Cc1onc(-c2c(Cl)cccc2Cl)c1COC(=O)c1ccc(Cl)cc1[N+](=O)[O-]	-10	i	-18	3
SMILES	PKA-R1A activ	Neddylation inh	PolyA inh	PKA-R2B act
CCOC(=O)C(Cc1ccccc1)c1ccnc2nc(N)nn12 (stereo not given)	-3	x	-17	-2
Nc1ncnc2c1ncn2[C@@H]1O[C@H](CNCc2cccc(C#Cc3ccccc3)c2)[C@@H](O)[C@H]1O	-7	+	x	-9
COCCNC(=O)c1cc2c(=O)[nH]c3ccccc3c2s1	2	+	20	1
CCc1ccc(NC(=O)NNC(=O)c2ccc3ccccc3c2O)cc1	-10	x	7	-7
O=C(/C=C/[C@H]1O[C@@H](n2ccc(=O)[nH]c2=O)[C@H](O)[C@@H]1O)NCCc1c[nH]c2ccccc12	x	i	x	x
Cc1cc(Cl)ccc1C(=O)C1CCCN(C(=O)c2snnc2C)C1 (stereo not given)	-1	i	55*	-1
CCOC(=O)c1cc(OC)c2cccc(CN3CCC(C)(C(=O)NCCOC)C3)c2c1 (stereo not given)	x	+	x	x
S=c1[nH]nc(-c2cc(-c3ccccc3)n[nH]2)n1/N=C/c1cccc(Cl)c1	-2	+	-19	-4
COc1ccc(-c2cc(C(=O)N3CCN(c4ccccn4)CC3)c3ccccc3n2)cc1	-2	i	-2	-4
O=C(OCc1ccccc1)N1CCc2ccccc21	-3	i	-17	-10
